About 83,000 compounds went through this panel and 20% of them were active in at least one assay; those are over-represented in the sample as a whole.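 Testing used 96-well plates and a 48-hour single-concentration exposure. Example: -40 means 40% of the starting cells died.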 Values without a mark were called inactive. Activity calls are given as the source filed them. Rule for the calls: active = growth percent below 10; inactive = the rest.
Columns and labels:
Assay in all cases: NCI-60 one-dose screen, 48 h (100 = growth as untreated, 0 = no growth, -100 = all killed)
Conditions in all cases: 10 µM unless noted
SK-MEL-2 melanoma = tested on: SK-MEL-2 melanoma
EKVX NSCLC = tested on: EKVX NSCLC
SN12C renal = tested on: SN12C renal
UO-31 renal = tested on: UO-31 renal
TK-10 renal = tested on: TK-10 renal
ACHN renal = tested on: ACHN renal
CAKI-1 renal = tested on: CAKI-1 renal
A498 renal = tested on: A498 renal
CCRF-CEM leukemia = tested on: CCRF-CEM leukemia
RPMI-8226 leukemia = tested on: RPMI-8226 leukemia
OVCAR-8 ovarian = tested on: OVCAR-8 ovarian
OVCAR-5 ovarian = tested on: OVCAR-5 ovarian
OVCAR-4 ovarian = tested on: OVCAR-4 ovarian
SK-OV-3 ovarian = tested on: SK-OV-3 ovarian
IGROV1 ovarian = tested on: IGROV1 ovarian
OVCAR-3 ovarian = tested on: OVCAR-3 ovarian
HS 578T breast = tested on: HS 578T breast
NCI/ADR-RES ovarian = tested on: NCI/ADR-RES ovarian
MOLT-4 leukemia = tested on: MOLT-4 leukemia

| Structure (SMILES) | growth (SK-MEL-2 melanoma) | growth (EKVX NSCLC) | growth (SN12C renal) | growth (UO-31 renal) | growth (TK-10 renal) | growth (ACHN renal) | growth (CAKI-1 renal) [%] | growth (A498 renal) [%] | growth (CCRF-CEM leukemia) | growth (RPMI-8226 leukemia) | growth (OVCAR-8 ovarian) | growth (OVCAR-5 ovarian) | growth (OVCAR-4 ovarian) [%] | growth (SK-OV-3 ovarian) [%] | growth (IGROV1 ovarian) [%] | growth (OVCAR-3 ovarian) | growth (HS 578T breast) | growth (NCI/ADR-RES ovarian) [%] | growth (MOLT-4 leukemia) [%] |
| --- | --- | --- | --- | --- | --- | --- | --- | --- | --- | --- | --- | --- | --- | --- | --- | --- | --- | --- | --- |
| COc1ccc(C(=O)/C=C/c2ccccc2Br)cc1S(N)(=O)=O | 81.2% | -80.2% (active) | -25.6% (active) | -65.2% (active) | 3.43% (active) | -97% (active) | 11.8 | 93.3 | 6.96% (active) | -9.4% (active) | -64.5% (active) | -6.5% (active) | 35.2 | 69.8 | 38.5 | -56.5% (active) | 47% | 16.1 |  |
| O=C1Nc2ccc([N+](=O)[O-])cc2C1=Nc1ccccc1 | 104% | 95.9% | 89.3% | 69.4% | 111% | 78.2% | 77.2 | 116 | 103% | 121% | 106% | 103% | 113 | 113 | 98.6 | 95.3% | 97.9% | 103 |  |
| COc1cc(NC(=O)c2cccc(C3CCc4c(cc(OC)c(OC)c4OC)O3)c2)cc(OC)c1OC (configuration not stated) | -1.8% (active) | 35.3% | 13.2% | 3.46% (active) | 56.6% | 17.3% | 14.8 | 112 | 18.1% | 16.2% | 5.15% (active) | 51.4% | 31.6 | 32.4 | 13.8 | 7.51% (active) | -8.84% (active) | 16.9 | 11.8 |
| COc1cc2c(c(OC)c1OC)C(=O)CC(c1cccc(NC(=O)c3cccc(NC(=O)[C@H](C)NC(=O)OC(C)(C)C)c3)c1)O2 (some centres not stated) | 50.9% | 93.3% | 59.9% | 44.1% | 101% | 41.5% | 42.2 | 104 | 31.2% | 36.5% | 28.2% | 123% | 51.8 | 91.9 | 65.3 | 52.9% | 73.6% | 80 | 36.5 |
| CC(=O)Oc1ccc(/C=C/C(=O)N[C@@H](Cc2ccccc2)C(O)C(=O)NCc2ccccc2)cc1OC(C)=O (some centres not stated) | 110% | 90.6% | 90.8% | 38.8% | 76.9% | 85.5% | 71.3 | 115 | 44.9% | 69.8% | 75.9% | 113% | 77.3 | 91.5 | 62.5 | 84.7% | 84.8% | 104 | 55.5 |
| O=C(Cn1c(/C=C/c2cccc([N+](=O)[O-])c2)nc2ccccc2c1=O)Nc1ccccc1 | 87.7% | 79.6% | 74.5% | 77.4% | 109% | 43.9% | 80.2 | 94.7 | 91.5% | 113% | 35.7% | 104% | 98 | 49.4 | 106 | 54.6% | 87.2% | 65 |  |
| NS(=O)(=O)c1ccc(-n2cc(-c3cccc(NC(=O)c4ccc(Cl)c(C(F)(F)F)c4)c3)nn2)cc1 | 78.3% | 46.5% | 34.3% | 51% | 48.7% | 23.2% | 33.2 | 91.1 | 28.3% | 46.3% | -60.8% (active) | 28.6% | 44.7 | 55.7 | 58.6 | -4.74% (active) | 32.1% | 78.2 |  |
| O=C(NNc1nc2cc(F)ccc2n2c(CN3CC4CNCC4C3)ccc12)c1ccncn1 (configuration not stated) | 42.7% | 12.7% | 7.46% (active) | 15.6% | 29.9% | 8.07% (active) | 12.1 | 59 | 12.7% | 21.6% | 13% | 34.8% | 28.6 | 31.5 | 22.1 | 43.1% | 45.3% | 59.8 |  |

Reference: PubChem BioAssay (NCI)
